Source: the supplement of paper PMC10849652
Of roughly 7,900 targets only a part is listed; those with a hit were picked by preference. About 0.6% of all pairs of compound and target were hits. Values without a mark were called inactive.

Legend:
Test in all cases: log2 fold change, soluble protein after heating vs DMSO (PISA); higher = thermal stabilisation; K562 cells, 10 uM, 30 min; active = over 0.2 and 3.5 SD of the protein, either way, in both replicates (recomputed)
bafetinib = compound: Cc1ccc(NC(=O)c2ccc(CN3CC[C@H](N(C)C)C3)c(C(F)(F)F)c2)cc1Nc1nccc(-c2cncnc2)n1 [bafetinib]
In short: (§1)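 Thermal stability values are relative to control samples and come from duplicates. They are expressed as log2 fold changes. For measurement, K562 cells (2×10^6 cells/mL) received 10 μM compound for 30 min, and aliquots were heated for 3 min over 48°C-58°C, pooled, and extracted at 4°C in PBS with 0.5% NP-40. Soluble protein, the supernatant after 21,000xg for 90 min, was quantified by TMTpro 16plex LC-MS/MS with equalised channel sums.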

[1] = compound: Cc1cccc(CC(=O)N2CCc3c2ccc(-c2cn(C)c4ncnc(N)c24)c3F)n1
In short: as §1

nilotinib = compound: Cc1cn(-c2cc(NC(=O)c3ccc(C)c(Nc4nccc(-c5cccnc5)n4)c3)cc(C(F)(F)F)c2)cn1 [nilotinib]
In short: as §1

[2] = compound: Cc1nc(Nc2n[nH]c3c2CN(C(=O)N[C@H](CN(C)C)c2ccccc2)C3(C)C)c2sccc2n1
In short: as §1

dasatinib = compound: Cc1nc(Nc2ncc(C(=O)Nc3c(C)cccc3Cl)s2)cc(N2CCN(CCO)CC2)n1 [dasatinib]
In short: as §1

[3] = compound: Cc1ncc(-c2ccnc(Nc3ccc(S(C)(=O)=O)cc3)n2)n1C(C)C
In short: as §1

[4] = compound: Cn1cc(-c2ccc3c(c2)CCN3C(=O)Cc2cccc(C(F)(F)F)c2)c2c(N)ncnc21
In short: as §1

[5] = compound: Cn1cc(-c2ccc3nnc(C(F)(F)c4ccc5ncccc5c4)n3n2)cn1
In short: as §1

tipifarnib = compound: Cn1cncc1[C@@](N)(c1ccc(Cl)cc1)c1ccc2c(c1)c(-c1cccc(Cl)c1)cc(=O)n2C [tipifarnib]
In short: as §1

mubritinib = compound: FC(F)(F)c1ccc(/C=C/c2nc(COc3ccc(CCCCn4ccnn4)cc3)co2)cc1 [mubritinib]
In short: as §1

[6] = compound: NC(=O)Nc1cc(-c2cccc(F)c2)sc1C(=O)N[C@H]1CCCNC1
In short: as §1

[7] = compound: NC(=O)c1cnc(N[C@@H]2CCCC[C@@H]2N)nc1Nc1cccc(-n2nccn2)c1
In short: as §1

[8] = compound: NC1(c2ccc(-c3nc4ccn5c(=O)[nH]nc5c4cc3-c3ccccc3)cc2)CCC1
In short: as §1

[9] = compound: NCC(=O)Nc1ccc(-n2nc(C(F)(F)F)cc2-c2ccc3c(ccc4ccccc43)c2)cc1
In short: as §1

entinostat = compound: Nc1ccccc1NC(=O)c1ccc(CNC(=O)OCc2cccnc2)cc1 [entinostat]
In short: as §1

vorinostat = compound: O=C(CCCCCCC(=O)Nc1ccccc1)NO [vorinostat]
In short: as §1

citarinostat = compound: O=C(CCCCCCNC(=O)c1cnc(N(c2ccccc2)c2ccccc2Cl)nc1)NO [citarinostat]
In short: as §1

silmitasertib = compound: O=C(O)c1ccc2c(c1)nc(Nc1cccc(Cl)c1)c1ccncc12 [silmitasertib]
In short: as §1

[10] = compound: O=C1NC(=O)C(c2cnc3ccccn23)=C1c1cn2c3c(cc(F)cc13)CN(C(=O)N1CCCCC1)CC2
In short: as §1

[11] = compound: c1cc(OCCN2CCCCC2)cc(-c2n[nH]c3ccc(-c4nnc[nH]4)cc23)c1
In short: as §1

UniProt Q93008, sequence (Q93008 whole entry, looked up): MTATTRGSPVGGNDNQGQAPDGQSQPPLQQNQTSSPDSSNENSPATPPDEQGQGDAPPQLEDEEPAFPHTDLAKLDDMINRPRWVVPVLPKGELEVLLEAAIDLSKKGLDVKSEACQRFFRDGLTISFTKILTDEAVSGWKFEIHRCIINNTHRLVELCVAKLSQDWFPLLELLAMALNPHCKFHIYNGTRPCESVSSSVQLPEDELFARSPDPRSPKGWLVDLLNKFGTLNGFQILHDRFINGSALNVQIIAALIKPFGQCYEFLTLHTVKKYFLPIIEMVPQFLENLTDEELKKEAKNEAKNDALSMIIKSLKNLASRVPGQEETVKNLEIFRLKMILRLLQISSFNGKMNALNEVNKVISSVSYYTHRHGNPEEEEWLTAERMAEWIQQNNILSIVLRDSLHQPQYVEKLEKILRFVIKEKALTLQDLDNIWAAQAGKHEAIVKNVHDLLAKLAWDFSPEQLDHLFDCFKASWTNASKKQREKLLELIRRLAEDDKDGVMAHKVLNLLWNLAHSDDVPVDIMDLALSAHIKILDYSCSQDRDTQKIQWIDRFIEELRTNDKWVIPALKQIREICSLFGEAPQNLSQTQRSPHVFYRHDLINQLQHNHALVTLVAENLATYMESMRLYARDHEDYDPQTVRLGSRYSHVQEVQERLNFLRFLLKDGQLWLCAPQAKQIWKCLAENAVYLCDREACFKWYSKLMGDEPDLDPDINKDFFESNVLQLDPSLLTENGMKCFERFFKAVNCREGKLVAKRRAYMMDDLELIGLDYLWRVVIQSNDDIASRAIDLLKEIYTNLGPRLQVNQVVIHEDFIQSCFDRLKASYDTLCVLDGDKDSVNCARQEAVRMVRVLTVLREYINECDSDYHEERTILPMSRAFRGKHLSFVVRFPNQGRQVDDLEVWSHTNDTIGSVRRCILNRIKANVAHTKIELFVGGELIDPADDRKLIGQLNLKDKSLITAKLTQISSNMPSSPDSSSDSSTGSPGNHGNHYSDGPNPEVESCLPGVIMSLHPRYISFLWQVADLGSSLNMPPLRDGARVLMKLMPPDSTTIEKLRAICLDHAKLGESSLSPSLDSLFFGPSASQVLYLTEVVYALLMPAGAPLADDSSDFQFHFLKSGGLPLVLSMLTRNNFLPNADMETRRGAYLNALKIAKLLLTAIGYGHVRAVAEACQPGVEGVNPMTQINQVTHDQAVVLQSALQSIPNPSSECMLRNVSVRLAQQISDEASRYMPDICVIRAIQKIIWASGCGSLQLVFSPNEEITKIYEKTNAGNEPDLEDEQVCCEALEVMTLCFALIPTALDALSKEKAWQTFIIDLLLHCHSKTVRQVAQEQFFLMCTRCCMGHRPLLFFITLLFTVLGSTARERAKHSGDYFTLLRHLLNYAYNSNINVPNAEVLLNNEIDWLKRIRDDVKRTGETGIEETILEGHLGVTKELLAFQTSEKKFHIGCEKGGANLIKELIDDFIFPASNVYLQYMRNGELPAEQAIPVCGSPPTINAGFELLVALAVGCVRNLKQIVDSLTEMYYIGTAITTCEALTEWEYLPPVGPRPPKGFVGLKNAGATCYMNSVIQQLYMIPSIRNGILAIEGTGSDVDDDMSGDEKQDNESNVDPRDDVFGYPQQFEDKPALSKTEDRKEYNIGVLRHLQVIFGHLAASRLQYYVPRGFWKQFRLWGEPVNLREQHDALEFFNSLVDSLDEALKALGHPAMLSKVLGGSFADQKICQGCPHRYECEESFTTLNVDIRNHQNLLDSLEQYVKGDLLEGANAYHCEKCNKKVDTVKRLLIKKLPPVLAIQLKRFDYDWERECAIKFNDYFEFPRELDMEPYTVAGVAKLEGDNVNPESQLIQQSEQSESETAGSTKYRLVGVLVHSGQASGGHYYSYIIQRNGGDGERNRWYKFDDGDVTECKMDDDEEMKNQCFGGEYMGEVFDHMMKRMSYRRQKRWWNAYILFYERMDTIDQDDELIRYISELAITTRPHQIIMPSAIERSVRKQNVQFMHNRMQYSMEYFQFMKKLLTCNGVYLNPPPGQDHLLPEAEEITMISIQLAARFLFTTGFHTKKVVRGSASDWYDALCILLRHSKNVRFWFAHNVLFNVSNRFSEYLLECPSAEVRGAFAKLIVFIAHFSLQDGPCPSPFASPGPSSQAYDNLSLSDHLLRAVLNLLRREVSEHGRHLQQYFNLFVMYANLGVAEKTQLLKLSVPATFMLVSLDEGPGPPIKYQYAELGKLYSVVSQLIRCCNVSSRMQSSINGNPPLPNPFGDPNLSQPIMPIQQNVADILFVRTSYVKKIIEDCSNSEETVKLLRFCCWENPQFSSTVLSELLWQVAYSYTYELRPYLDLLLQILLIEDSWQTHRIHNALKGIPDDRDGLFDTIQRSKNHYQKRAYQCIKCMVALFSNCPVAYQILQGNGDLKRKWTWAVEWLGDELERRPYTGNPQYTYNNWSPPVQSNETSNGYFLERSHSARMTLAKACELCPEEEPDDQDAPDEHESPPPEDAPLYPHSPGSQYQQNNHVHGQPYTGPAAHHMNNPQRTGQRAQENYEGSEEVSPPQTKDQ
UniProt Q9P0T7, sequence (Q9P0T7 whole entry, looked up): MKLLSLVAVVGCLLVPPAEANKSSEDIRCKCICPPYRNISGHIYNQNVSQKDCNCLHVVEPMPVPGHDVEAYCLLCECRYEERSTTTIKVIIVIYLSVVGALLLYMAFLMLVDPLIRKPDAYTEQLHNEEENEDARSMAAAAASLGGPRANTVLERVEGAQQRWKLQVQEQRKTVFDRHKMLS
UniProt Q15388, sequence (Q15388 whole entry, looked up): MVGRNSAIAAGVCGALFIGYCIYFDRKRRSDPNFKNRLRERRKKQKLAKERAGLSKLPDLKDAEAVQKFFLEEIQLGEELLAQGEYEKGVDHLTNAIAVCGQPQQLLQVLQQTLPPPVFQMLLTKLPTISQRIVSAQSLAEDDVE
UniProt Q9Y6I4, sequence (Q9Y6I4 whole entry, looked up): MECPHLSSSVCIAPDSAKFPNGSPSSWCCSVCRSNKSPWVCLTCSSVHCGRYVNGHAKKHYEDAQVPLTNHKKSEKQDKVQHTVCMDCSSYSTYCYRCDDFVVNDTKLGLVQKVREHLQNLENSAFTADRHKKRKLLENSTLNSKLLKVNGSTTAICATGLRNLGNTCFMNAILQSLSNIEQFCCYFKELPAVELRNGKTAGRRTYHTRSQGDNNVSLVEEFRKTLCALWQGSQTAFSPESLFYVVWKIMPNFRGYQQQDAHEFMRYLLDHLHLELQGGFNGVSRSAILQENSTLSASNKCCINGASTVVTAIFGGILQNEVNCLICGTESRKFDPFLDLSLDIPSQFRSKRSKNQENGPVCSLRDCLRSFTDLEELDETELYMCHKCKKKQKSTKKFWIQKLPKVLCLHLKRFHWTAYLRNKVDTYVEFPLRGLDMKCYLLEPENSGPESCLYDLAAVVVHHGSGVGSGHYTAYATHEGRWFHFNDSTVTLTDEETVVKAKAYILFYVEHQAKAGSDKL
UniProt Q99816, sequence (Q99816 whole entry, looked up): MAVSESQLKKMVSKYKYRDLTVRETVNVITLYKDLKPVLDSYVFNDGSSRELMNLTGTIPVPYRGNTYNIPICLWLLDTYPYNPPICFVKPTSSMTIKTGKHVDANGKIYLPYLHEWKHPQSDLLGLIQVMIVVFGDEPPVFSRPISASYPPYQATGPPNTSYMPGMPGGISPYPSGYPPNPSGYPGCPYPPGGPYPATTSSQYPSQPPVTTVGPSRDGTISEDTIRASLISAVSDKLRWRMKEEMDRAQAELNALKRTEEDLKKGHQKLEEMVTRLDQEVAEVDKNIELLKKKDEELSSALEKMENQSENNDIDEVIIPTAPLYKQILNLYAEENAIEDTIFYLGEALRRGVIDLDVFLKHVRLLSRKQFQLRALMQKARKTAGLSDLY
UniProt Q12768, sequence (Q12768 whole entry, looked up): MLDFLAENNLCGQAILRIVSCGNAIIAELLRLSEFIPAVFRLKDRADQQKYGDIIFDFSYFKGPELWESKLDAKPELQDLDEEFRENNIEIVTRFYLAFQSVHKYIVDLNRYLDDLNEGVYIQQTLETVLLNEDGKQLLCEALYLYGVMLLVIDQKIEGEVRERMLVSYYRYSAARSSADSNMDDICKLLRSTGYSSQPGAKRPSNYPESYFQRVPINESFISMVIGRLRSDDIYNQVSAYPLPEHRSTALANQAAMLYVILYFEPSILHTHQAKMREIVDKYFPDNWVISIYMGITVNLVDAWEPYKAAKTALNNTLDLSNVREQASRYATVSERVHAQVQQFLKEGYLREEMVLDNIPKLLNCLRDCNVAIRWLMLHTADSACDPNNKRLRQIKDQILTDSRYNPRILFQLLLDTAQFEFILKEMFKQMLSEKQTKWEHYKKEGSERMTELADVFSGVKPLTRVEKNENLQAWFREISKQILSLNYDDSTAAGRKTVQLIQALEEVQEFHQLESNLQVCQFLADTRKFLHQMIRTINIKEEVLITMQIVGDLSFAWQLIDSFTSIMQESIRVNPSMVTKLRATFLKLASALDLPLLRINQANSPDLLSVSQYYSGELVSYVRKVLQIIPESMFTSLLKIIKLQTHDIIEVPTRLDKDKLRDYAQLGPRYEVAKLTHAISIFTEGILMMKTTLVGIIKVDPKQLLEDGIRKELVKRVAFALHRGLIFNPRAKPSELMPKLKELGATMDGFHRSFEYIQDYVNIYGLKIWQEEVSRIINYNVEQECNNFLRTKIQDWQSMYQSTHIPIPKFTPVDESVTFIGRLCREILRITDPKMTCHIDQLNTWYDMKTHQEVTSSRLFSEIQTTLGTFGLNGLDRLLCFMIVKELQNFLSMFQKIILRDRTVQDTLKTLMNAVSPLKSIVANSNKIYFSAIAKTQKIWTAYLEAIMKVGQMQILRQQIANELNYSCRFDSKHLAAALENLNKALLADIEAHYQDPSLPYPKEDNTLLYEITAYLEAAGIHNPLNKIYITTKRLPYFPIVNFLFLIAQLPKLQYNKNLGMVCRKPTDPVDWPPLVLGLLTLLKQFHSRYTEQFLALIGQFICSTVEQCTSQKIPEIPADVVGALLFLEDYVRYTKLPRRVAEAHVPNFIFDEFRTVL

Target | log2 fold change (bafetinib) | log2 fold change [1] | log2 fold change (nilotinib) | log2 fold change [2] | log2 fold change (dasatinib) | log2 fold change [3] | log2 fold change [4] | log2 fold change [5] | log2 fold change (tipifarnib) | log2 fold change (mubritinib) | log2 fold change [6] | log2 fold change [7] | log2 fold change [8] | log2 fold change [9] | log2 fold change (entinostat) | log2 fold change (vorinostat) | log2 fold change (citarinostat) | log2 fold change (silmitasertib) | log2 fold change [10] | log2 fold change [11]
UBC (UniProt P0CG48) | 0.055 | -0.156 | 0.116 | 0.013 | 0.02 | -0.025 | 0.003 | 0.07 | -0.051 | 0.005 | -0.003 | -0.022 | 0.214 | 0.01 | -0.023 | -0.11 | -0.13 | -0.076 | -0.117 | -0.068
USP9X (UniProt Q93008) | -0.016 | 0.071 | -0.099 | -0.056 | -0.122 | -0.004 | -0.052 | -0.021 | -0.126 | 0.052 | 0 | -0.062 | -0.174 | -0.041 | 0.037 | 0.06 | 0.032 | 0.017 | -0.015 | -0.056
VPS41 (UniProt P49754) | -0.134 | 0.034 | -0.012 | -0.039 | -0.094 | -0.03 | 0 | 0.013 | -0.084 | 0.08 | -0.006 | -0.163 | -0.267 (active) | -0.163 | 0.083 | 0.072 | 0.082 | -0.006 | -0.046 | -0.056
WASHC5 (UniProt Q12768) | -0.052 | 0.044 | -0.046 | -0.001 | -0.112 | -0.004 | 0.005 | 0.086 | -0.001 | 0.027 | 0 | -0.011 | -0.232 (active) | -0.047 | 0.04 | 0.022 | 0.074 | 0.045 | 0.038 | -0.012
UFD1 isoform 1 (UniProt Q92890) | -0.007 | 0.01 | 0.025 | -0.019 | 0.031 | -0.003 | 0.006 | 0.002 | -0.046 | 0.041 | -0.001 | -0.015 | -0.03 | -0.001 | 0.01 | 0.003 | 0.061 | -0.014 | 0.014 | 0.034
TMEM9 (UniProt Q9P0T7) | 0.028 | -0.048 | -0.017 | -0.022 | -0.087 | -0.037 | 0.057 | -0.007 | -0.068 | 0.025 | -0.008 | 0.047 | -0.113 | 0.063 | -0.026 | -0.053 | 0.1 | -0.044 | -0.031 | 0.065
USP3 (UniProt Q9Y6I4) | 0.011 | -0.009 | -0.125 | -0.198 | -0.185 | -0.026 | 0.027 | -0.023 | -0.226 | 0.045 | 0.039 | 0.016 | -0.218 | -0.115 | -0.037 | 0.092 | 0.102 | 0.019 | -0.066 | -0.014
TSG101 (UniProt Q99816) | -0.096 | -0.034 | -0.014 | -0.081 | -0.092 | -0.007 | 0.033 | -0.024 | -0.033 | 0.052 | -0.02 | -0.082 | -0.157 | -0.033 | 0.038 | -0.007 | 0.053 | 0.025 | -0.103 | 0.025
TOMM20 (UniProt Q15388) | -0.194 | -0.035 | -0.002 | -0.031 | 0.039 | 0.01 | 0.003 | 0.006 | -0.095 | 0.017 | 0.008 | -0.034 | -0.023 | -0.131 | 0.01 | 0.031 | -0.088 | -0.006 | -0.088 | -0.01
VRK2 (UniProt Q86Y07) | 0.033 | 0.081 | -0.062 | 0.414 (active) | 0.011 | 0.033 | 0.129 | -0.066 | -0.057 | 0.006 | 0.023 | 0.04 | -0.111 | -0.025 | 0.032 | 0.02 | 0.008 | 0 | 0.06 | 0.001
XPOT (UniProt O43592) | -0.014 | 0.013 | -0.083 | -0.012 | -0.13 | 0.083 | -0.075 | 0.066 | -0.173 | 0.077 | -0.04 | -0.103 | -0.241 | -0.061 | 0.063 | 0.031 | 0.069 | 0.134 | 0.057 | -0.047
UBE4A isoform 2 (UniProt Q14139) | 0.01 | 0.065 | -0.111 | -0.162 | -0.196 | 0.015 | -0.183 | -0.023 | -0.092 | 0.021 | -0.017 | 0.01 | -0.136 | 0.001 | 0.146 | 0.133 | 0.059 | 0.117 | 0.026 | -0.014
USP48 isoform 8 (UniProt Q86UV5) | 0.005 | -0.089 | -0.097 | -0.362 | -0.139 | -0.073 | -0.041 | 0.097 | -0.11 | -0.021 | -0.077 | 0.002 | -0.235 | -0.125 | 0.351 | 0.178 | 0.177 | 0.094 | -0.177 | -0.157
UBR2 (UniProt Q8IWV8) | 0.021 | 0.072 | 0.02 | 0.01 | -0.107 | -0.069 | -0.023 | 0.058 | -0.095 | 0.011 | -0.007 | 0.038 | 0.039 | 0.007 | 0.049 | 0.137 | 0.05 | 0.061 | 0.044 | -0.14
TTC38 (UniProt Q5R3I4) | -0.012 | 0.021 | 0.038 | 0.034 | 0.024 | -0.04 | 0.071 | -0.021 | 0.05 | 0.322 | 0.038 | 0.113 | -0.263 | -0.09 | 0.111 | 0.459 (active) | -0.243 | -0.156 | 0.042 | 0.313
